Measured values: PubChem BioAssay (NCATS)
Several values for one entry are separate records, joined by “and”; a condition that tells them apart may be missing. Equal entries are not always repeated. Inconclusive results are not listed. Activity calls are given as the source filed them. The call rests on the fitted dose curve; in most records, active means well fitted curve in the direction sought with a large enough effect; inconclusive means small, poorly fitted or top-dose-only effect, or another doubt; inactive means no such curve, though single readings can be large; an effect the other way counts as inactive or inconclusive.

Key:
[1] = tested on: CRL-7250; test: Cytotoxic Profiling of Annotated Libraries Using Quantitative High-Throughput Screening (AID 1296008); settings: Five cell lines viability, CellTiter-Glo ATP luminescence, 48-72 h; max response: stronger effect = lower value; further: nearly all actives have a fitted effect of over 60% in size; further: potency means the concentration at half of the fitted maximal effect
How it was run: (§1)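 Compounds were pin-transferred onto cells and incubated 48 or 72 hr at 37 degree Celsius, 95% humidity. CellTiter-Glo was added, plates sat 10 min at room temperature, then ATP-coupled luminescence was imaged as the viability read-out.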

[2] = tested on: HaCat; test: as above; settings: Five cell lines viability, CellTiter-Glo ATP luminescence, 48-72 h; max response: stronger effect = lower value
How it was run: as §1

[3] = tested on: Es-2; test: Primary qHTS to identify gynecologic anti-cancer compounds using libraries of approved drugs and bioactive compounds (AID 1345084); settings: Gynecologic cancer cell panel viability, ATPlite luminescence, 48 h; series mostly up to 57.5 µM; further: nearly all actives have a fitted effect of over 55% in size
How it was run: (§2)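 Cells, 1,000 per well, plated 16 h, then exposed 48 h at 37 C to compounds. Viability by ATPlite luminescence after 15 min at room temperature.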

[4] = tested on: HEK293; test: Cytotoxic Profiling of Annotated Libraries Using Quantitative High-Throughput Screening (AID 1296008); settings: Five cell lines viability, CellTiter-Glo ATP luminescence, 48-72 h; max response: stronger effect = lower value; further: nearly all actives have a fitted effect of over 60% in size; further: potency means the concentration at half of the fitted maximal effect
How it was run: as §1

[5] = tested on: KB-3-1; test: as above; settings: Five cell lines viability, CellTiter-Glo ATP luminescence, 48-72 h; max response: stronger effect = lower value
How it was run: as §1

[6] = tested on: NIH3T3; test: as above; settings: Five cell lines viability, CellTiter-Glo ATP luminescence, 48-72 h; max response: stronger effect = lower value
How it was run: as §1

[7] = tested on: MCC-13; test: qHTS assay to identify novel small-molecules to repurpose for Merkel cell carcinoma treatment (AID 1296009); settings: MCC and control cell lines, CellTiter-Glo viability, 72 h; series mostly up to 46 µM; further: nearly all actives have a fitted effect of over 60% in size; further: potency means the concentration at half of the fitted maximal effect
How it was run: (§3)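 qHTS format: cells treated with library compounds in DMSO across 8 (NPC) or 11 (MIPE) concentrations. Readout after 72 hr at 37 degree celsius was CellTiter-Glo luminescence.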

[8] = tested on: MKL-1; test: as above; settings: MCC and control cell lines, CellTiter-Glo viability, 72 h; series mostly up to 46 µM
How it was run: as §3

[9] = tested on: MKL-2; test: as above; settings: MCC and control cell lines, CellTiter-Glo viability, 72 h; series mostly up to 46 µM
How it was run: as §3

[10] = tested on: WaGa; test: as above; settings: MCC and control cell lines, CellTiter-Glo viability, 72 h; series mostly up to 46 µM
How it was run: as §3

[11] = tested on: MCC-26; test: as above; settings: MCC and control cell lines, CellTiter-Glo viability, 72 h; series mostly up to 46 µM
How it was run: as §3

[12] = tested on: UISO; test: as above; settings: MCC and control cell lines, CellTiter-Glo viability, 72 h; series mostly up to 46 µM
How it was run: as §3

[13] = tested on: C33A; test: Primary qHTS to identify gynecologic anti-cancer compounds using libraries of approved drugs and bioactive compounds (AID 1345084); settings: Gynecologic cancer cell panel viability, ATPlite luminescence, 48 h; series mostly up to 57.5 µM; further: nearly all actives have a fitted effect of over 55% in size
How it was run: as §2

[14] = tested on: CAOV3; test: as above; settings: Gynecologic cancer cell panel viability, ATPlite luminescence, 48 h; series mostly up to 57.5 µM
How it was run: as §2

[15] = tested on: CASKI; test: as above; settings: Gynecologic cancer cell panel viability, ATPlite luminescence, 48 h; series mostly up to 57.5 µM
How it was run: as §2

[16] = tested on: HeLa; test: as above; settings: Gynecologic cancer cell panel viability, ATPlite luminescence, 48 h; series mostly up to 57.5 µM
How it was run: as §2

[17] = tested on: Hek293T; test: as above; settings: Gynecologic cancer cell panel viability, ATPlite luminescence, 48 h, control line for the selectivity index; series mostly up to 57.5 µM
How it was run: as §2

[18] = tested on: HEK293T; test: qHTS assay to identify novel small-molecules to repurpose for Merkel cell carcinoma treatment (AID 1296009); settings: MCC and control cell lines, CellTiter-Glo viability, 72 h; at 44.8 µM (top of the series) unless noted; further: nearly all actives have a fitted effect of over 60% in size; further: potency means the concentration at half of the fitted maximal effect
How it was run: as §3

[19] = tested on: HACAT; test: as above; settings: MCC and control cell lines, CellTiter-Glo viability, 72 h; at 44.8 µM (top of the series) unless noted
How it was run: as §3
On the % scale 0 is the no-effect control and ±100 the full control effect.

C=CC(=O)Nc1cccc(Sc2nc(Nc3ccc(N4CCN(C)CC4)cc3)ncc2Cl)c1
active: Potency [1] 33.2 µM | Potency [2] 5.8 µM
inactive: Potency [3]

C[C@@H](O[C@H]1OCCN(Cc2n[nH]c(=O)[nH]2)[C@@H]1c1ccc(F)cc1)c1cc(C(F)(F)F)cc(C(F)(F)F)c1
active: Potency [4] 20.9 µM | Potency [5] 26.4 µM
inactive: max response [2] -38.5% | max response [6] -21.1% | Potency [7] | Potency [8] | Potency [9] | Potency [10]

CN1CCN(c2cccc(Nc3nc4c(-c5ccc(S(C)(=O)=O)cc5)cccn4n3)c2)CC1
inactive: outcome [5] | max response [6] -10.8% and -33.2% | Potency [7] | Potency [11] | Potency [8] | Potency [9] | Potency [12] | Potency [10] | Potency [13] | Potency [14] | Potency [15] | Potency [3] | Potency [16] | Potency [17]
active: Potency [4] 9.2 µM | Potency [2] 14.8 µM and 5.17 µM

Oc1cc(O)cc(C=Cc2ccc(O)c(O)c2)c1
inactive: outcome [4] | max response [2] -2.98% | max response [5] -8.49% | max response [6] 3.17% | outcome [18] | Potency [7]
active: Potency [10] 18.7 µM

NC(=O)c1noc([C@H](CCCC2CCCCC2)CC(=O)NO)n1
active: Potency [4] 11.8 µM | Potency [6] 18.7 µM and 16.4 µM | Potency [8] 16.6 µM | Potency [12] 14.8 µM
inactive: max response [5] -19.6% and 9.75% | Potency [11] | Potency [13] | Potency [15] | Potency [3] | Potency [16] | Potency [17]

CN[C@@H]1CN(c2ccc3c(=O)c(C(=O)O)cn(-c4nccs4)c3n2)C[C@@H]1OC
inactive: Potency [11]
active: Potency [4] 1.29 µM | Potency [2] 6.45 µM | Potency [6] 512 nM | Potency [8] 1.82 µM | Potency [9] 3.23 µM | Potency [10] 1.15 µM

CC(C)C[C@H](NC(=O)c1cc2ccccc2s1)C(=O)N1CCN(C(=O)[C@H](CO)NS(=O)(=O)c2ccc(Cl)cc2Cl)CC1
active: Potency [4] 18.7 µM
inactive: max response [2] -15.5% | max response [6] -5.73% | Potency [7] | Potency [11] | Potency [8] | Potency [9] | Potency [10]

CN(C)N=Nc1nc[nH]c1C(N)=O
active: Potency [4] 3.72 µM | Potency [2] 18.7 µM | Potency [5] 4.69 µM
inactive: max response [6] -2.97% | Potency [7] | Potency [11] | Potency [8] | Potency [12]

C#CCN(C)CC1=Cc2ccccc2Oc2ccccc21
inactive: max response [1] -16.4% | max response [5] -4.88% | max response [6] -28.1% | Potency [7] | Potency [11] | Potency [8] | Potency [9] | Potency [10]

CNC(=O)c1cc(Oc2ccc(NC(=O)Nc3ccc(Cl)c(C(F)(F)F)c3)c(F)c2)ccn1
inactive: outcome [2] | max response [5] 1.15% | max response [6] -27% | outcome [19] | Potency [11] | Potency [14] | Potency [15] | Potency [3] | Potency [16] | Potency [17]
active: Potency [4] 7.43 µM | Potency [9] 16.6 µM | Potency [12] 5.9 µM | Potency [10] 18.7 µM

NS(=O)(=O)c1ccc(Nc2nc(OCC3CCCCC3)c3[nH]cnc3n2)cc1
inactive: max response [2] -17.9% | Potency [7] | Potency [11] | Potency [9] | Potency [13] | Potency [15] | Potency [3] | Potency [16] | Potency [17]
active: Potency [4] 18.4 µM | Potency [5] 14.8 µM | Potency [12] 2.35 µM

Cc1cccc(-c2[nH]c(C(C)(C)C)nc2-c2ccc3c(c2)OCO3)n1
active: Potency [4] 4.18 µM | Potency [6] 7430 nM | Potency [8] 3.72 µM | Potency [9] 0.743 µM | Potency [12] 1.32 µM | Potency [10] 2.64 µM
inactive: max response [2] -21.5%

CC(C)N(CCCNC(=O)Nc1ccc(C(C)(C)C)cc1)C[C@H]1O[C@@H](n2cc(Br)c3c(N)ncnc32)[C@H](O)[C@H]1O
inactive: max response [2] -6.68% | Potency [7] | Potency [11] | Potency [8] | Potency [9] | Potency [10]
active: Potency [4] 18.7 µM | Potency [5] 26.4 µM

O=C(O)c1ccc(O)c2ncc(N3CCOCC3)cc12
active: Potency [8] 16.6 µM | Potency [9] 14.8 µM | Potency [10] 23.5 µM
inactive: max response [4] 4.93% | outcome [2] | max response [5] 3.25% | outcome [19] | Potency [7]

O=C(Nc1ccc(OC(F)(F)F)cc1)c1sccc1NCc1ccnc2ccccc12
active: Potency [4] 8.33 µM and 20.6 µM
inactive: outcome [2] | outcome [19] | Potency [7] | Potency [13] | Potency [14] | Potency [15] | Potency [3] | Potency [16] | Potency [17]
